According to ChEMBL document CHEMBL4513216, “Probing the Open Global Health Chemical Diversity Library for Multistage-Active Starting Points for Next-Generation Antimalarials” (ACS Infect Dis, 2020):
The campaign covered roughly 69,000 compounds. About 8,600 (12%) showed an effect of 50% or more. The sample holds strong results, similar compounds and a random draw of the others, so the mix is not that of the screen.

Test system: Plasmodium berghei
Assay: Screen against P. berghei liver stage (PbLuc), transformed with Luciferase, at 10uM
Format: functional, HepG2
Settings: tested at 10 uM

SMILES	INHIBITION
O=C(c1cnc2n1CCN(Cc1ccccc1)C2)N1CCCC1	17.1%
CCN(C1CCN(C(=O)c2cccc(Cl)c2)CC1)S(C)(=O)=O	50%
COCCCN1C(=O)CC[C@H]2CN(c3cc(C(N)=O)ccn3)CC[C@H]21	24.9%
CC(C)c1nc(C2CCCN2CC(=O)Nc2ccc(Cl)cn2)no1 (stereo not drawn)	54.6%
CCCN1CCC(c2nc3ccc(-c4cccc(F)c4)cn3n2)CC1	47.5%
Cc1ccc(CN2CCC3(CC2)C(=O)Nc2ccccc23)s1	23.5%
CCOCC1CN(C)Cc2cnn(CC3CCCC3)c21 (stereo not drawn)	36.8%
Cc1nc[nH]c1CN1CCC(C2CCN(CCc3ccccc3)C2)CC1 (stereo not drawn)	44.3%
Cc1cccc(N2CCC3(CCN(C(=O)c4cccnc4)CC3)C2)n1	19.5%
CCNC(=O)[C@@H]1CCCN1C1(C(=O)NC)CCCCC1	10.5%
O=C(c1ccc(Br)o1)N1CCN(Cc2ccc(OC(F)(F)F)cc2)CC1	90%
Cc1ccc(F)c2c1N(C(=O)c1cn(CC(=O)N(C)C)nn1)CCC2	-9.21%
CN(c1ccncn1)C1CC2(CCN(C(=O)c3cccs3)C2)C1 (stereo not drawn)	42.1%
CCCNC(=O)c1cccc(CNCc2csc(C(C)C)n2)c1	55.1%
CC(C)N1CCC(NCc2cccnc2N(C)Cc2ccccc2)CC1	37.8%
COC(=O)NCC(=O)NCc1nn(-c2ccccc2)c2c1CCC2	24.75%
O=C(O)c1ccc(S(=O)(=O)Nc2ccccc2F)c(F)c1	14.8%

SMILES	INHIBITION
CCN1CC2(CC1=O)CN(Cc1ccc(C)o1)CCN(C(=O)C(C)C)C2 (stereo not drawn)	42.5%
Cc1nnc(CN2CCCC2c2ccc(Cl)c(Cl)c2)o1 (stereo not drawn)	21.5%
NC(=O)C1=NC2=NS(=O)(=O)c3ccccc3N2N1Cc1ccccc1Cl	30.8%
CCn1ccnc1CN1CCC(N(Cc2ncc(C)o2)C(C)=O)C1 (stereo not drawn)	48.2%
CCOC[C@@]12CCC[C@@H]1CN(C(=O)COc1ccccc1OC)C2	10.4%
O=C(NCCCOc1cccnc1)c1cn(Cc2ccccc2F)nn1	12.9%
CCc1ccccc1OCCN(C)C(=O)CCN1CCCO1	42.4%
N#Cc1cccc(N2CCCC3(C2)CN(c2ncc(F)cn2)CCO3)n1 (stereo not drawn)	8.31%
Cn1nc2c(c1NC(=O)c1ccc(C3CCCN3C3CCC3)s1)CCC2 (stereo not drawn)	15.4%
O=C(Cn1ccc2ccc(Cl)cc21)NCc1ccc(C(=O)O)cc1	-6.42%
O[C@H]1CN(CCCOc2ccccc2F)CC[C@@]12CCCO2	6.485%
NCCC(=O)N1CCC2(CC1)CN(C(=O)Cc1ccc(Cl)cc1)CCO2	64.8%
CC(=O)CSc1sc2c(O)cc(=O)[nH]c2c1C(N)=O	26%
Nc1ccc(C(=O)N2CCC(Oc3cccc(C(F)(F)F)c3)CC2)cn1	29.8%
CN(CCS(C)(=O)=O)C1CCCN(Cc2noc(C3CC3)n2)C1 (stereo not drawn)	47.3%
Cc1cnn(CCNCC(=O)NCCOc2ccc(F)cc2)c1	45.7%
